Data reported in PubChem BioAssay AID1345085 (National Center for Advancing Translational Sciences (NCATS), 2018).
Inconclusive results are not listed. Activity calls are given as the source filed them. Calls come from the whole dose curve; as a rule, active = well fitted cell-killing curve with a large enough effect; inconclusive = small, poorly fitted or top-dose-only effect, or effect the other way; inactive = no such curve, though single readings can be large or run the other way.

Each compound was assayed on PA-1 (assay: Confirmatory qHTS for gynecologic anti-cancer compounds from libraries of approved drugs and bioactive compounds). Details: gynecologic cancer cell panel viability, ATPlite luminescence, 48 h; series mostly up to 57.6 µM.
Outline: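 ATPlite luminescence read-out of cell viability; IC50 from 11-point 1:3 titrations, 57.5 uM to 0.977 nM, 48 h compound exposure at 37 C, 5% CO2. Cells seeded at 1,000/well 16 h before dosing.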
Note: nearly all actives have a fitted effect of over 55% in size.
Potency is the fitted concentration of half-maximal effect.

SMILES | Potency
O=C(CCCCCCC(=O)Nc1ccccc1)NO | 1.37 µM (active)
O=C(NOC[C@H](O)CO)c1ccc(F)c(F)c1Nc1ccc(I)cc1F | 3.85 µM (active)
Cc1nc(N)nc(N)c1-c1ccc(Cl)c(Cl)c1 | 1.37 µM (active)
COc1ccc(-c2cc3nccn3c(Nc3ncccc3C(N)=O)n2)cc1OC | 6.11 µM (active)
CC(=O)OC12COC1CC(O)C1(C)C(=O)C(O)C3=C(C)C(OC(=O)C(O)C(NC(=O)OC(C)(C)C)c4ccccc4)CC(O)(C(OC(=O)c4ccccc4)C21)C3(C)C (stereo unspecified) | 0.0077 µM (active)
COc1ccc(CCC(=O)c2c(O)cc(O[C@@H]3O[C@H](CO)[C@@H](O)[C@H](O)[C@H]3O[C@@H]3O[C@@H](C)[C@H](O)[C@@H](O)[C@H]3O)cc2O)cc1O | inactive
CCN1CCN(Cc2ccc(Nc3ncc(F)c(-c4cc(F)c5nc(C)n(C(C)C)c5c4)n3)nc2)CC1 | 2.43 µM (active)
C=CC(=O)Nc1cccc(Oc2nc(Nc3ccc(N4CCN(C)CC4)cc3)ncc2Cl)c1 | 7.69 µM (active)
Cc1ccc(C(=O)Nc2cccc(C(F)(F)F)c2)cc1-c1ccc2nc(NCCN3CCOCC3)ncc2c1 | 17.2 µM (active)
CCN1C[C@H](C)n2c(c(O)c3c(=O)n(Cc4ccc(F)c(Cl)c4)nc(C(=O)NC)c32)C1=O | inactive
NC(=O)Nc1cc(-c2cccc(F)c2)sc1C(=O)NC1CCCNC1 (stereo unspecified) | 1.72 µM (active)
CN1CCCC(n2nc(Cc3ccc(Cl)cc3)c3ccccc3c2=O)CC1 (stereo unspecified) | 27.3 µM (active)
CN1C2CCC1CC(OC(=O)[C@H](CO)c1ccccc1)C2 (stereo partly specified) | inactive
COc1ccc2c(c1OC)C(=O)O[C@@H]2[C@H]1c2c(cc3c(c2OC)OCO3)CCN1C | 24.3 µM (active)
CN(c1nccc(=O)[nH]1)C1CCN(c2nc3ccccc3n2Cc2ccc(F)cc2)CC1 | inactive
COc1cc(F)c(F)c(Nc2ccc(I)cc2F)c1NS(=O)(=O)C1(CC(O)CO)CC1 (stereo unspecified) | inactive

SMILES | Potency
CC(C)C[C@H](NC(=O)[C@H](Cc1ccccc1)NC(=O)c1cnccn1)B(O)O | 0.0385 µM (active)
Nc1nc(=S)c2[nH]cnc2[nH]1 | 6.85 µM (active)
CCCCc1nc2cc(/C=C/C(=O)NO)ccc2n1CCN(CC)CC | 0.385 µM (active)
COc1ccc(-c2nc3ccc(C4=NNC(=O)CC4C)cc3[nH]2)cc1 (stereo unspecified) | 21.7 µM (active)
Cc1cc(C2CCCCC2)n(O)c(=O)c1 | 3.53 µM (active)
Nc1ccn([C@@H]2O[C@H](CO)[C@@H](O)C2(F)F)c(=O)n1 | 0.0611 µM (active)
COc1c(C)c2c(c(O)c1C/C=C(\C)CCC(=O)O)C(=O)OC2 | 2.17 µM (active)
O=C(CCCCCCNC(=O)c1cnc(N(c2ccccc2)c2ccccc2)nc1)NO | 3.06 µM (active)
CCS(=O)(=O)c1cccc(-c2cc(C(=O)NC3CCN(C)CC3)c(C)c3[nH]c4ncc(C)cc4c23)c1 | 1.06 µM (active)
CC[C@@]1(O)C(=O)OCc2c1cc1n(c2=O)Cc2cc3c(CN(C)C)c(O)ccc3nc2-1 | 0.273 µM (active)
C1CCC(C(CC2CCCCN2)C2CCCCC2)CC1 (stereo unspecified) | 27.3 µM (active)
CCOc1cc2ncc(C#N)c(Nc3ccc(F)c(Cl)c3)c2cc1NC(=O)/C=C/CN(C)C | 17.2 µM (active)
CCN(CC)CCCC(C)Nc1ccnc2cc(Cl)ccc12 (stereo unspecified) | inactive
CCc1c2c(nc3ccc(OC(=O)N4CCC(N5CCCCC5)CC4)cc13)-c1cc3c(c(=O)n1C2)COC(=O)[C@]3(O)CC | 7.69 µM (active)
C#C[C@]1(O)CC[C@H]2[C@@H]3CCC4=CC(=O)CC[C@@H]4[C@H]3CC[C@@]21CC | inactive
